These results are taken from PubChem BioAssay (NCATS).

Structures are written as SMILES. Inconclusive results are not listed. Activity calls are given as the source filed them. Calls come from the whole dose curve; as a rule, active = well fitted cell-killing curve with a large enough effect; inconclusive = small, poorly fitted or top-dose-only effect, or effect the other way; inactive = no such curve, though single readings can be large or run the other way.

A short description of the test: Cell Viability - LYMP2-005 (AID 967). The conditions noted are these: LYMP2-005 lymphoblastoid cell viability; series mostly up to 92.2 µM. An excerpt:
NIH Chemical Genomics Center [NCGC]
NIH Molecular Libraries Screening Centers Network [MLSCN]
National Institutes of Environmental Health Sciences [NIEHS]
National Toxicology Program [NTP]
We have developed a 1536-well cell-based assay for quantitative high throughput screening (qHTS) against a number of cell lines to determine in vitro cytotoxicity of small molecules. This particular assay uses a human lymphoblastoid cell line (LYMP2-005) purchased from Coriell Institute for Medical Research.
NCGC Assay Protocol Summary:
The CellTiter-Glo luminescent cell viability assay (Promega) is a homogeneous method to measure the number of viable cells in culture. The end point readout of this assay is based on quantitation of intracellular ATP, an indicator of metabolic activity, using the luciferase reaction. Luciferase catalyzes the oxidation of beetle Luciferin to oxyluciferin and light in the presence of ATP. The luminescent signal is proportional to amount of ATP present.
Using the CellTiter-Glo luminescent cell viability assay, the amount of cellular ATP was measured in the lymphoblastoid cell line with complete culture medium following compound treatment for 24 hours. The assay was performed in opaque white Kalypsys 1536-well plates. In the screen, tetraoctylammonium bromide was used as positive control. Library compounds were measured for their ability to cause acute toxicity in the cell line, as reflected by a decrease in intracellular ATP levels, in a concentration-dependent manner. […] AC50 values were determined from concentration-response data modeled with the standard Hill equation.
qHTS protocol for CellTiter Glo lymphoblastoid cellular assay
[Step] [Parameter] [Value] [Description]
1. Reagent; 5 uL; 2500 lymphoblastoid cells/well
2. Time; 5 hr; 37 C incubation
4. Controls; 23 nL; Tetraoctylammonium bromide 6.4pM to 92 uM
5. Time; 24 hr; 37 C incubation
6. Reagent; 5 uL; CellTiter Glo reagent
7. Time; 30 min; Room Temperature
8. Detection; Luminescence; Viewlux plate reader
Keywords: cell viability, cytotoxicity, lymphoblastoid cell line, luminescence, NTPHTS, NTPHTS_NCGC, NIEHS, DSSTox, MLSMR, MLSCN, NIH Roadmap, qHTS, NCGC
Consider `O=[N+]([O-])c1cc(C(F)(F)F)ccc1Cl`, for which the call was inactive.
With `O=C(O)CNC(=O)c1ccc(CO)o1` the entry was “inactive”; with `Cc1cc([N+](=O)[O-])ccc1N`, “inactive”; with `Cc1ccc2nc(-c3ccc(N)cc3)sc2c1S(=O)(=O)O`, “inactive”.
For `C=C(C)C(=O)OCC(C)C` the value was “inactive”.
For the compound `C[C@@H]1CC2(OC[C@]3(C)O[C@H]23)O[C@H]2C[C@@]3(C)[C@@H]4CC[C@H]5C(C)(C)C(O[C@@H]6OC[C@@H](O)[C@H](O)[C@H]6O)CC[C@@]56C[C@@]46CC[C@]3(C)[C@@H]12` (stereo not given in full), the result was inactive.
For `CCCCCCC(=O)O` the value was “inactive”; for `Nc1ccc(Cl)cc1[N+](=O)[O-]`, “inactive”.
With `N#Cc1ccccc1` the entry was “inactive”; with `CC(=O)c1cccc([N+](=O)[O-])c1`, “inactive”.
With `CN(C)CCCNCCCN` the entry was “inactive”; with `CC(C)N=C=NC(C)C`, “inactive”; with `CC1CCC2CC1C2(C)C` (stereo not given), “inactive”.
Take `CCN(CC)c1cccc(O)c1`: the result was inactive.
For `Nc1cccc(S(=O)(=O)O)c1` the value was “inactive”.
For `Cc1ccc(C(=O)O)cc1` the value was “inactive”; for `COC(=O)c1ccccc1`, “inactive”; for `CCCCCCCCC/C=C/CC1CC(=O)OC1=O` (stereo not given), “inactive”.
For `Cc1ccccc1C#N` the value was “inactive”.
Consider `Cc1ccc(C)c([N+](=O)[O-])c1`, for which the result was inactive.
Regarding `CC/C=C/C#N`, the compound was called inactive.
For `CCCCC(CC)CNCC(CC)CCCC` (stereo not given) the value was “inactive”; for `O=C(O)c1ccc(Cl)c(Cl)c1`, “inactive”; for `Clc1cc(Cl)cc(Cl)c1`, “inactive”.
For `COc1cccc2sc(N)nc12`, the compound was called inactive.
With `CC(C)CO` the entry was “inactive”.
With `CCCCCCCCCCCCOCC1CO1` (stereo not given) the entry was “inactive”.
For `NCCCCCCN` the value was “inactive”; for `CC(=O)c1ccccn1`, “inactive”.
Regarding `CC(CCl)OC(C)CCl` (stereo not given), the compound was called inactive.
With `CC(C)c1ccccc1` the entry was “inactive”.
For `CCC(C)=O` the value was “inactive”.
With `O=C(O)CCSSCCC(=O)O` the entry was “inactive”; with `C=CCOC(=O)CCCCCCCC`, “inactive”; with `CC(C)=CCl`, “inactive”.
Take `CCCC(Cl)CCCC(Cl)CCC(Cl)CCC(Cl)CCC(Cl)CCCC(Cl)CCC` (stereo not given): the result was inactive.
For `O=[N+]([O-])c1ccc(NCCO)c(OCCO)c1` the value was “inactive”.
For `CCOC(C)(C)C` the value was “inactive”.
With `Cc1ccccc1C(=O)O` the entry was “inactive”; with `CN(C)c1cccc(O)c1`, “inactive”.
